Experimental data from PubChem BioAssay (EPA / NIEHS).
“And” between values parts separate entries of the source, which are not always exact repeats. Equal values may be shown once. Results filed as inconclusive are left out. Some structures have more than one record in an assay (separate samples or runs), and their calls can disagree. The source made the active and inactive calls. Rule for the calls, unless noted: active = hit-call score of the fitted dose curve at least 0.9, where 1 is the maximum; inactive = score below 0.9.

Legend:
[1] = CCTE_Shafer_MEA_dev_per_burst_spike_percent: CCTE's Neural Network Formation Assay for Percent of Spikes in a Burst, Shafer Lab (AID 2284032);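 note: fitted as a decrease in burst spike percentage below DMSO baseline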
Summary of the method: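 Value is trapezoidal AUC over recordings on days 5, 7, 9 and 12 of the well-mean fraction of spikes falling in single-electrode bursts; rat cortical cultures exposed continuously from plating, treatment renewed DIV 5 and 9, fitted downward against DMSO.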

[2] = CCTE_Shafer_MEA_dev_active_electrodes_number: CCTE's Neural Network Formation Assay for Number of Active Electrodes, Shafer Lab (AID 2284040; active = hit-call score of the fitted dose curve at least 0.9, where 1 is the maximum;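 note: potency for loss of active electrodes versus DMSO so lower counts are hits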)
Summary of the method: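 Developing rat cortical networks on MEAs, exposed DIV 0–12. Value is the AUC of active-electrode counts (≥5 spikes/min) from days 5, 7, 9, 12, relative to DMSO.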

[3] = CCTE_Shafer_MEA_dev_burst_duration_mean: CCTE's Neural Network Formation Assay for Mean Burst Duration, Shafer Lab (AID 2284045)
Summary of the method: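 Network-formation assay in primary rat cortical neurons; treatment spans twelve days of development. Mean burst duration per well is integrated by trapezoidal AUC and fitted in the loss-of-signal direction against DMSO baseline.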

[4] = CCTE_Shafer_MEA_dev_interburst_interval_mean: CCTE's Neural Network Formation Assay for Mean Interburst Interval, Shafer Lab (AID 2284046);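 note: well-mean interburst interval of bursting electrodes as AUC over four recording days; curve fitted for decrease in interburst interval relative to DMSO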
Summary of the method: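 Developing rat cortical networks on 48-well MEAs receive compound from the day of plating. Burst intervals from each active electrode are averaged per well, and AUC over the recording days is fitted in the negative direction against DMSO.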

[5] = CCTE_Shafer_MEA_dev_inter_network_spike_interval_mean: CCTE's Neural Network Formation Assay for Mean Inter-network Spike Interval, Shafer Lab (AID 2284047)
Summary of the method: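 Rat cortical cultures, 1.5 x 10^5 cells/well on 48-well MEA plates; continuous exposure days 0–12, medium and compound refreshed DIV 5, 9. Mean time between consecutive network-spike peaks; AUC across DIV 5/7/9/12; DMSO baseline, negative fitting direction.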

[6] = CCTE_Shafer_MEA_dev_network_spike_number: CCTE's Neural Network Formation Assay for Number of Network Spikes, Shafer Lab (AID 2284048);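 note: synchronized bursts across electrodes counted on days 5 7 9 12 and integrated as AUC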;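 for AC50: fit as a loss of signal meaning fewer network spikes than DMSO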
Summary of the method: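 Extracellular recordings from 16-electrode wells track network formation in rat cortical cultures under continuous treatment from plating. The endpoint is network spike number, expressed as AUC across DIV 5–12 relative to DMSO vehicle.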

[7] = CCTE_Shafer_MEA_dev_network_spike_peak: CCTE's Neural Network Formation Assay for Mean Number of Electrodes in Network Spike, Shafer Lab (AID 2284049);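 note: fitted for loss of signal meaning fewer electrodes in network spikes than DMSO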
Summary of the method: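 Continuous 12-day exposure of rat cortical cultures, starting at plating, on MEA plates. Endpoint: electrodes participating in network-spike peaks, AUC across DIV 5–12, DMSO as negative control.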

[8] = CCTE_Shafer_MEA_dev_spike_duration_mean: CCTE's Neural Network Formation Assay for Mean Spike Duration, Shafer Lab (AID 2284051);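 note: mean network spike duration pooled as area under curve over DIV 5 to 12 recordings; potency for a decrease in mean network spike duration versus DMSO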
Summary of the method: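 Readout is the average length of network spikes, clustered firing across electrodes, summed over DIV 5, 7, 9 and 12 as area under the curve. Neurons from rat cortex developed networks on MEA plates under continuous 12-day exposure.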

[9] = CCTE_Shafer_MEA_dev_network_spike_duration_std: CCTE's Neural Network Formation Assay for Standard Deviation of Network Spike Duration, Shafer Lab (AID 2284052);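 note: area under curve of spike duration SD across recording days 5 to 12; hits are decreases in network spike duration SD versus DMSO vehicle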
Summary of the method: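 Read-out is the trapezoidal area-under-the-curve across recordings made on days 5, 7, 9 and 12, fitted in the negative direction against DMSO baseline. Neurons were primary rat cortical cells treated from day 0, with treatment renewed at each feed.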

[10] = CCTE_Shafer_MEA_dev_per_network_spike_spike_number_mean: CCTE's Neural Network Formation Assay for Mean Number of Spikes in a Network Spike, Shafer Lab (AID 2284053);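 note: fitted as decrease in spikes per network spike relative to DMSO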
Summary of the method: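 Continuous twelve-day exposure of developing rat cortical networks grown over 16 microelectrodes per well; spontaneous firing is captured at four time points, and the per-network-spike spike number is integrated over development by trapezoidal AUC.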

[11] = CCTE_Shafer_MEA_dev_AB: CCTE's Alamar Blue Assay for Cytotoxicity in the Neural Network Formation Assay, Shafer Lab (AID 2284083; active = hit-call score of the fitted dose curve at least 0.9, where 1 is the maximum;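 note: resazurin reduction fluorescence as viability of cultured neurons; twelve days of exposure from plating with re-dosing on DIV 5 and 9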)
Summary of the method: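 Fluorescent resazurin reduction serves as the viability read-out, with DMSO as negative control and baseline. Cells were primary rat cortical neurons grown on MEA plates and dosed from day 0 to day 12, treatment renewed on DIV 5 and 9.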

[12] = CCTE_Shafer_MEA_dev_correlation_coefficient_mean: CCTE's Neural Network Formation Assay for Mean Correlation Coefficient, Shafer Lab (AID 2284093);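 note: well mean pairwise spike train correlation integrated as AUC over recording days 5 to 12; potency fitted for loss of correlation relative to DMSO vehicle wells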
Summary of the method: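 Read-out: well-mean correlation coefficient of spike trains between electrode pairs, collapsed over four recording days as trapezoidal area-under-the-curve. Developing rat cortical neuron networks grown on MEAs received test chemical continuously from plating.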

[13] = IUF_NPC1b_proliferation_BrdU_72hr: Leibniz Research Institute for Environmental Medicine (IUF) 72-hour Neural Progenitor Cell Bromodeoxyuridine (BrdU) Proliferation Assay (NPC1b) (AID 2284207)
Summary of the method: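 Neural progenitor spheres of human fetal origin are treated for three days; BrdU added for the last 16 h is quantified by luminescence ELISA, with DMSO as baseline and EGF/FGF omission as positive control.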

[14] = IUF_NPC1a_proliferation_area_72hr: Leibniz Research Institute for Environmental Medicine (IUF) 72-hour Neural Progenitor Cell Proliferation Area Assay (NPC1a) (AID 2284208)
Summary of the method: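 Proliferation is scored as sphere area gain in primary human fetal neural progenitors treated for 72 h in EGF/FGF-containing medium. Viability, LDH and BrdU readouts come from the same wells.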

[15] = IUF_NPC1_viability_72hr: Viability Assessment at 72 hours in the Leibniz Research Institute for Environmental Medicine (IUF) Neural Progenitor Cell Proliferation Assay (NPC1) (AID 2284209)
Summary of the method: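 Alamar blue fluorescence (RFU) after 72 h exposure, normalized to DMSO baseline. hNPC spheres from GW 16-19 fetal cortex, single sphere per well in growth-factor medium; no compound renewal.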

[16] = CCTE_Mundy_HCI_Cortical_Synap_Neur_Matur_NeuriteSpotCountPerNeuriteLength: CCTE's Synaptogenesis and Neurite Maturation Assay in rat cortical cells for Neurite Spot Count per Neurite Length, Mundy Lab (AID 2284210)
Summary of the method: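 Neurite-associated synapse density (synaptophysin puncta per unit neurite length) is measured by fluorescence high-content imaging in rat cortical cultures treated from DIV 7 and fixed at DIV 12, with DMSO as negative control.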

[17] = CCTE_Mundy_HCI_Cortical_NOG_NeuriteLength: CCTE's Neurite Outgrowth Assay in rat cortical cells for Neurite Length, Mundy Lab (AID 2284213)
Summary of the method: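 First, rat primary cortical cells were plated and, 2 h later, given test chemical as a 1/10 dilution. Finally, βIII-tubulin immunostaining enabled automated imaging of neurite length.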

[18] = CCTE_Mundy_HCI_Cortical_Synap_Neur_Matur_NeuriteLength: CCTE's Synaptogenesis and Neurite Maturation Assay in rat cortical cells for Neurite Length, Mundy Lab (AID 2284214)
Summary of the method: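 Read-out: high-content imaging of MAP2-labelled neurites, with synaptophysin and Hoechst co-stain, in rat cortical cultures fixed at DIV 12. Activity fitted in positive direction relative to DMSO baseline.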

[19] = CCTE_Mundy_HCI_Cortical_Synap_Neur_Matur_NeuriteSpotCountPerNeuron: CCTE's Synaptogenesis and Neurite Maturation Assay in rat cortical cells for Neurite Spot Count per Neuron Count, Mundy Lab (AID 2284215)
Summary of the method: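 Synapse density is scored as synaptophysin spots along neurites per neuron in fixed rat cortical neurons, measured at DIV 12 after chemical dosing at DIV 7. DMSO is the negative control and activity baseline.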

[20] = CCTE_Mundy_HCI_Cortical_Synap_Neur_Matur_SynapseCount: CCTE's Synaptogenesis and Neurite Maturation Assay in rat cortical cells for Synapse Count, Mundy Lab (AID 2284218)
Summary of the method: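 Read-out: synapse number per neuron, automated high-content imaging of fixed cells immunostained for MAP2 and synaptophysin plus Hoechst nuclei. Rat primary cortical cultures, AraC at DIV 5, chemical dosing DIV 7–12. Positive-direction fit relative to DMSO.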

[21] = CCTE_Mundy_HCI_Cortical_Synap_Neur_Matur_CellBodySpotCount: CCTE's Synaptogenesis and Neurite Maturation Assay in rat cortical cells for Cell Body Spot Count, Mundy Lab (AID 2284223)
Summary of the method: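 Synapse number at neuronal cell bodies was quantified as synaptophysin puncta per neuron in rat cortical cultures exposed from DIV 7 to DIV 12. Values were normalised to DMSO.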

[22] = CCTE_Mundy_HCI_Cortical_NOG_NeuronCount: CCTE's Neurite Outgrowth Assay in rat cortical cells for Neuron Count, Mundy Lab (AID 2284236; active = hit-call score of the fitted dose curve at least 0.9, where 1 is the maximum;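 note: neurons counted by imaging betaIII-tubulin and Hoechst stained cortical cells; cells exposed to compound for about 48 hours before fixation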)
Summary of the method: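 Read-out: neuron number by high-content imaging of betaIII-tubulin (Alexa Fluor-488) and Hoechst-labelled rat primary cortical cells.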

[23] = CCTE_Mundy_HCI_Cortical_Synap_Neur_Matur_NeuronCount: CCTE's Synaptogenesis and Neurite Maturation Assay in rat cortical cells for Neuron Count, Mundy Lab (AID 2284242; active = hit-call score of the fitted dose curve at least 0.9, where 1 is the maximum)
Summary of the method: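 Rat cortical cultures; AraC DIV 5; chemical dosing + media change DIV 7 to DIV 12 (288.33 h readout). Fix, Hoechst, anti-MAP2/anti-synaptophysin immunostain; HCI neuron count vs DMSO baseline.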

[24] = IUF_NPC2c_oligodendrocyte_migration_120hr: Leibniz Research Institute for Environmental Medicine (IUF) 120-hour Neural Progenitor Cell Migration Assay for Oligodendrocyte Migration (NPC2c) (AID 2284297);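 note: O4-positive oligodendrocyte migration distance divided by radial glia migration distance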
Summary of the method: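 Primary hNPC spheres migrating on extracellular matrix, exposed five days to a 7-point dilution series with solvent control. Oligodendrocyte migration was scored by high-content imaging of O4 immunostaining and expressed relative to radial glia distance.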

[25] = IUF_NPC2a_radial_glia_migration_120hr: Leibniz Research Institute for Environmental Medicine (IUF) 120-hour Neural Progenitor Cell Migration Assay for Radial Glia Migration (NPC2a) (AID 2284298)
Summary of the method: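 In this multiplexed test, fetal hNPC spheres migrate radially on poly-D-lysine/laminin in N2 medium (37C, 5% CO2, pH 7.2-7.6) under continuous compound exposure over five days. Migration is scored at 120 h from automated Hoechst nuclear imaging.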

[26] = IUF_NPC2a_radial_glia_migration_72hr: Leibniz Research Institute for Environmental Medicine (IUF) 72-hour Neural Progenitor Cell Migration Assay for Radial Glia Migration (NPC2a) (AID 2284299)
Summary of the method: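 Readout: mean of four manual brightfield measurements of radial glia migration distance (um) at 72 h. hNPC spheres (0.3 mm) exposed to 7 compound concentrations plus solvent control on PDL/laminin, 37C, 5% CO2; activity fitted relative to DMSO.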

[27] = IUF_NPC2b_neuronal_migration_120hr: Leibniz Research Institute for Environmental Medicine (IUF) 120-hour Neural Progenitor Cell Migration Assay for Neuron Migration (NPC2b) (AID 2284300)
Summary of the method: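 Neurons identified by TUBB3 immunostaining and Hoechst nuclei; migration distance measured automatically on fixed wells at 120 h, normalized to glia migration. Exposure spanned five days of differentiation in N2 medium, seven test concentrations.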

[28] = IUF_NPC3_neuronal_differentiation_120hr: Leibniz Research Institute for Environmental Medicine (IUF) 120-hour Neuronal Differentiation Assay (NPC3) (AID 2284301)
Summary of the method: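 Neuronal differentiation of primary human neural progenitors measured by high-content imaging: percent TUBB3+ of Hoechst+ nuclei within migrated area at 120 h, seven-point serial dilution plus solvent control, gain or loss relative to DMSO.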

[29] = IUF_NPC4_neurite_length_120hr: Leibniz Research Institute for Environmental Medicine (IUF) 120-hour Neuronal Morphology Assay for Neurite Length (NPC4) (AID 2284302)
Summary of the method: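 Neurons from differentiating human fetal neural progenitor spheres are scored for average neurite length after five days of compound exposure. Fitting uses DMSO as negative control.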

Measured: AC50

CN(C)CCCn1cc(C2=C(c3c[nH]c4ccccc34)C(=O)NC2=O)c2ccccc21
inactive: [3] | [4] | [5] | [6] | [9] | [15] | [16] | [17] | [18] | [19] | [20] | [21] | [22] | [23]
active: [1] 4.52 µM and 2.95 µM and 5 µM | [2] 4.2 µM [middle of 4 runs] | [6] 264 nM and 467 nM and 1.58 µM | [7] 3.8 µM and 3.08 µM and 5 µM | [8] 6.41 µM and 5 µM and 3.28 µM | [10] 1.61 µM and 2.57 µM and 5 µM | [11] 7.86 µM [middle of 4 runs] | [12] 3.16 µM [middle of 4 runs] | [13] 0.263 µM | [14] 11.6 µM | [24] 18.6 µM | [25] 5.37 µM | [26] 11.3 µM | [27] 16.3 µM | [28] 16.2 µM | [29] 4.06 µM
